Test [1] is described as follows: qHTS assay to identify small molecule agonists of the RXR signaling pathway - cell viability counter screen (AID 1159529). Note: nearly all actives have a fitted effect of over 50% in size. Note: potency is the fitted concentration of half-maximal effect. The method in brief:
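In this parallel viability measure, GeneBLAzer RXR-alpha HEK 293T cells (2% charcoal-stripped FBS) were given a 5 hr preincubation, treated with compounds 16 hr at 37 C, and read by CellTiter-Glo luminescence.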
(Quantitative high-throughput screening tests each substance at several concentrations.)

Test [2] is described as follows: qHTS assay to identify small molecule antagonists of the retinoid acid receptor (RAR) signaling pathway - cell viability counter screen (AID 1159551). Note: nearly all actives have a fitted effect of over 35% in size. Note: potency is the fitted concentration of half-maximal effect. The essentials: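 Luminescent ATP quantitation (CellTiter-Glo) gave cell viability in C3RL4 cells exposed to test chemicals for 6 h at 37 C alongside 1 uM final retinol.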
Test [3] in a line: qHTS assay to identify small molecule antagonists of the retinoic acid receptor (RAR) signaling pathway (AID 1159552; note: nearly all actives have a fitted effect of over 50% in size; note: potency is the fitted concentration of half-maximal effect). The method in brief: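 C3RL4 RARE-luc cells, overnight plating; retinol 1 uM final added right after compound; 6 hr 37 C; luciferase read at 30 min RT.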
Test [4] is described as follows: qHTS assay to identify small molecule antagonists of the estrogen related receptor (ERR) signaling pathway from Tox21 library - cell viability counter screen (AID 1224834). Note: nearly all actives have a fitted effect of over 30% in size. Note: potency is the fitted concentration of half-maximal effect. The essentials:
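Fluorescence from CellTiter-Fluor gives the viability read-out, taken 30 min after reagent addition. Before that, ERR cells seeded 6 h earlier were incubated with compounds for 17.5 h at 37 C.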

The target in test [5] is Luciferin 4-monooxygenase (Photinus pyralis) (UniProt P08659). The test can be described thus: qHTS assay to identify small molecule inhibitors of firefly luciferase (AID 1224835). Note: nearly all actives have a fitted effect of over 25% in size. Note: potency is the fitted concentration of half-maximal effect. The essentials: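 Inhibition of purified Photinus luciferase is measured by luminescence. Substrate levels (D-luciferin, ATP) sit at their KM values. Each compound is tested in a concentration series.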

Test [6] in a line: qHTS assay to identify small molecule agonists of the constitutive androstane receptor (CAR) signaling pathway - cell viability counter screen (AID 1224836). Note: nearly all actives have a fitted effect of over 45% in size. Note: potency is the fitted concentration of half-maximal effect. The essentials: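 Using CellTiter-Fluor, viability of HepG2 cells harbouring hCAR and CYP2B6-2.2kb was measured following 23 h incubation with a 15-concentration compound series plus PK11195 (0.75 uM final).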
Test [7] in a line: qHTS assay to identify small molecule antagonists of the constitutive androstane receptor (CAR) signaling pathway - cell viability counter screen (AID 1224837). Note: nearly all actives have a fitted effect of over 45% in size. Note: potency is the fitted concentration of half-maximal effect. The essentials:
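HepG2-CYP2B6-hCAR cells, 2500/well, 4 hr pre-incubation; compound titration, 15 conc.; CITCO 50 nM final; 23 hr, 37 C/5% CO2; CellTiter-Fluor, fluorescence intensity.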

Test [8] addresses Nuclear receptor subfamily 1 group I member 3 (Homo sapiens) (UniProt Q14994). The test can be described thus: qHTS assay to identify small molecule antagonists of the constitutive androstane receptor (CAR) signaling pathway (AID 1224838).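 Note: HepG2 cells stably expressing hCAR with CYP2B6 luciferase reporter stimulated by CITCO; nearly all actives have a fitted effect of over 40% in size.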 Note: potency is the fitted concentration of half-maximal effect. The method in brief:
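HepG2-CYP2B6-hCAR cells; 4 h pre-incubation; cpd (15 conc) + CITCO 50 nM final; 24 h, 37 C/5% CO2; ONE-Glo, luminescence.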

Test [9] has the same target. The test can be described thus: qHTS assay to identify small molecule agonists of the constitutive androstane receptor (CAR) signaling pathway (AID 1224839). Note: nearly all actives have a fitted effect of over 15% in size. Note: potency is the fitted concentration of half-maximal effect. The essentials:
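Double-stable HepG2 cells (hCAR, CYP2B6-2.2kb) seeded 4 h before compound addition. Exposure 24 h with 0.75 uM PK11195 final. Luciferase detected by ONE-Glo.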

A short description of test [10]: qHTS assay to identify small molecule antagonists of the estrogen related receptor signaling pathway with the pleiotropic PPARgamma coactivator (PGC) from Tox21 10K library - cell viability counter screen (AID 1224840; active = well fitted cell-killing curve with a large enough effect in the repeat runs, not every such curve was filed as active; note: nearly all actives have a fitted effect of over 40% in size; note: potency is the fitted concentration of half-maximal effect). The method in brief:
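PGC/ERR cells, 2,000/well; 6 h pre-incubation 37 C/5% CO2; cpd in DMSO via pin tool; 17.5 h 37 C; CellTiter-Fluor, 30 min; fluorescence.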

A short description of test [11]: qHTS assay to identify small molecule antagonists of the estrogen related receptor signaling pathway with the pleiotropic PPARgamma coactivator (PGC) from Tox21 10K library (AID 1224841; call rule not given here; note: actives are mostly falling curves and most rising ones were filed inactive; nearly all actives have a fitted effect of over 50% in size; note: potency is the fitted concentration of half-maximal effect). The essentials: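 PGC/ERR cell line, 2,000 cells/well; 6 h pre-incubation 37 C/5% CO2; compounds (DMSO) pinned in; 18 h, 37 C; One-Glo, 30 min RT; luminescence.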
Test [12] is described as follows: qHTS assay to identify small molecule agonists of the estrogen related receptor signaling pathway with the pleiotropic PPARgamma coactivator (PGC) from Tox21 10K library (AID 1224842). Note: nearly all actives have a fitted effect of over 15% in size. The method in brief: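 Luminescence from One-Glo (30 min, room temperature) measured after PGC/ERR cells had 18 h at 37 C with pinned compound (23 nL in DMSO). Cells had been seeded at 2,000 per well and pre-incubated 6 h.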

The target in test [13] is Thyrotropin receptor (Homo sapiens) (UniProt P16473). Description: qHTS assay to identify small molecule agonists of the thyroid stimulating hormone receptor (TSHR) signaling pathway (AID 1224843; calls by dose curve; note: nearly all actives have a fitted effect of over 45% in size). The essentials:
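Screening of the Tox21 10K collection used HEK293 cells engineered with TSHR at 800 cells per well. After a 30-min room-temperature compound exposure, HTRF cAMP reagents were added and fluorescence recorded 1 h later.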

Test [14] in a line: qHTS assay to identify small molecule agonists of the retinoic acid receptor (RAR) signaling pathway (AID 1159553). The essentials: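 Luminescence from a RARE-driven luciferase reporter in C3RL4 cells served as the read-out, measured after 30 min with detection reagent at room temperature. Compounds in DMSO were applied for 6 hr at 37 C following overnight seeding.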

“And” between values parts separate entries of the source, which are not always exact repeats. Identical values can stand only once. Inconclusive results are not listed. Unmarked numbers belong to inactive results. The source made the active and inactive calls. Unless noted, calls come from the whole dose curve; as a rule, active = well fitted curve in the direction sought with a large enough effect in the repeat runs; inconclusive = weak or mixed curves; inactive = no such curve, though single readings can be large; an effect the other way counts as inactive or inconclusive.

The values that follow come from PubChem BioAssay (Tox21).

Luciferin 4-monooxygenase (Photinus pyralis), sequence (P08659 whole entry, looked up): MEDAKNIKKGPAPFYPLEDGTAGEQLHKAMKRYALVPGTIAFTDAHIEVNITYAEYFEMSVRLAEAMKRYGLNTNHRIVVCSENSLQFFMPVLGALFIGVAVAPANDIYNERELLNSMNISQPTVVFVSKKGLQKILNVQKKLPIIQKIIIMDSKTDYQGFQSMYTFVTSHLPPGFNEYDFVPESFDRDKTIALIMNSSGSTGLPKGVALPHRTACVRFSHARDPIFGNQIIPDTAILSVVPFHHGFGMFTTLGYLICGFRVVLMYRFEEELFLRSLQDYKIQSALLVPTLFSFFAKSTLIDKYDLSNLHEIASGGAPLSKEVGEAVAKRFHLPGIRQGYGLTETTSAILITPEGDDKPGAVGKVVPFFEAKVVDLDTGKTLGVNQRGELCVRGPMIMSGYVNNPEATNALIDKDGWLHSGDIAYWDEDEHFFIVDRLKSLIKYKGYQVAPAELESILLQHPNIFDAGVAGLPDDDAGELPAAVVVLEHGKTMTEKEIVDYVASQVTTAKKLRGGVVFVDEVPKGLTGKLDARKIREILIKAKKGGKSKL
Thyrotropin receptor (Homo sapiens), sequence (P16473 whole entry, looked up): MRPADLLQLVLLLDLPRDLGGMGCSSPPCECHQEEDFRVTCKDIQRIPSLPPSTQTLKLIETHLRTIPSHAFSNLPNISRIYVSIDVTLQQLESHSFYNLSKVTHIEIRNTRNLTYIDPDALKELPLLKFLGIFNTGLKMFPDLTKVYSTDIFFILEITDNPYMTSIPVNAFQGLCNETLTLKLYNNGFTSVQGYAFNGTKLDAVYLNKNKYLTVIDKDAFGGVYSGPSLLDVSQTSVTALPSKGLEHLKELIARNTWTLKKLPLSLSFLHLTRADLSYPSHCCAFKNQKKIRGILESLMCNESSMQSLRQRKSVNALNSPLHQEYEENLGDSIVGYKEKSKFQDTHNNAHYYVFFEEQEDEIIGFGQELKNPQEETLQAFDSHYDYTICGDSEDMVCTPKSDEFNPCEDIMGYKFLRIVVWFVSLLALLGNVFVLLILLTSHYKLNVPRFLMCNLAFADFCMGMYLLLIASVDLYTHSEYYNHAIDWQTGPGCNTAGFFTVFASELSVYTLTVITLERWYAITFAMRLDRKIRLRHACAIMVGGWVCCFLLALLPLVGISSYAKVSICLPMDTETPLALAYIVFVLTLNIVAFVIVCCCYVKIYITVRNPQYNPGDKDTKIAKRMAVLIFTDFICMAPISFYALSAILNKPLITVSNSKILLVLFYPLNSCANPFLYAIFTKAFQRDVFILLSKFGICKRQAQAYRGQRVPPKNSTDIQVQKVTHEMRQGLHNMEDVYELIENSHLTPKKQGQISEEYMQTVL
Nuclear receptor subfamily 1 group I member 3 (Homo sapiens), sequence (Q14994 whole entry, looked up): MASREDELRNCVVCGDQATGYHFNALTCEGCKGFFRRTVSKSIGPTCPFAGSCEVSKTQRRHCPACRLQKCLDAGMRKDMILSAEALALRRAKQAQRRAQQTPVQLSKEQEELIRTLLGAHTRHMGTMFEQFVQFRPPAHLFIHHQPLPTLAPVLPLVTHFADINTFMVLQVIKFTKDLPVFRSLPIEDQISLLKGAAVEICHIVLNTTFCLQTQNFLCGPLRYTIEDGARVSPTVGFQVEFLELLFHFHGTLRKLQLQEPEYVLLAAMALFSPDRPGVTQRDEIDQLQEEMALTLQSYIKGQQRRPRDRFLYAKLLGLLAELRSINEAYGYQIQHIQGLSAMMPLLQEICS

Regarding `Oc1cccc(-c2ccccc2)c1`, the Potency entry in test [1], in test [2], in [3], in test [4], in test [6] and in [7] was “inactive” throughout. In addition, the Potency entry in [8], in test [10], in test [11], in [12] and in [13] was “inactive” throughout. Also, the Potency in test [5] was 35.6 µM (active); in test [9] it was 54.5 µM (active).
Regarding `CCC(C)(C)C(=O)OC1=C(c2ccc(Cl)cc2Cl)C(=O)OC12CCCCC2`, the Potency entry in test [1], in test [2], in test [3], in test [4], in test [6] and in [7] was “inactive” throughout. Further, the Potency entry in test [8], in test [9], in [10], in test [11] and in test [13] was “inactive” throughout. Besides, the Potency in test [5] was 31.7 µM (active).
Consider `C[C@@H]1CC[C@@]2(OC1)O[C@H]1[C@@H](O)[C@H]3[C@@H]4CC[C@H]5C[C@@H](O[C@@H]6O[C@H](CO)[C@H](O[C@@H]7O[C@H](CO)[C@@H](O)[C@H](O[C@@H]8OC[C@@H](O)[C@H](O)[C@H]8O)[C@H]7O[C@@H]7O[C@H](CO)[C@@H](O)[C@H](O[C@@H]8O[C@H](CO)[C@@H](O)[C@H](O)[C@H]8O)[C@H]7O)[C@H](O)[C@H]6O)[C@H](O)C[C@]5(C)[C@H]4CC[C@]3(C)[C@H]1[C@@H]2C`, for which the Potency in test [1] was 4.13 µM (active); in test [2] it was 25.8 µM (active); in test [3], 20.5 µM (active); in test [4], 20.5 µM (active); in test [6] it was 23 µM (active); in test [7], 25.8 µM (active). Besides, the Potency in test [8] is 29 µM (active); in [10], 20.5 µM (active); in test [11] it was 40.9 µM (active). The Potency entry in [5] and in test [9] was “inactive” in each case.
For `O=C(NC(=O)c1c(F)cccc1F)Nc1cc(Cl)c(OC(F)(F)C(F)F)c(Cl)c1`, the Potency entry in test [1], in [2], in test [3], in test [4], in test [5] and in test [6] was “inactive” in each case. Moreover, the Potency result in test [7], in [8], in test [10] and in test [13] was “inactive” each time. For the same molecule, the Potency in test [9] is 2.17 µM (active).
As to `CCOP(=S)(OCC)SCS(=O)(=O)CC`, the Potency entry in test [1], in test [2], in test [3], in [4], in test [5] and in test [6] was “inactive” each time. For the same molecule, the Potency entry in [7], in [8], in [9] and in test [13] was “inactive” throughout.
In the case of `N#C/C=C/c1ccccc1`, the Potency result in [1], in test [2], in test [3], in [4], in test [5] and in test [6] was “inactive” each time. The Potency entry in test [7], in test [8], in [9] and in test [10] was “inactive” each time.
Consider `ClC1=C(Cl)[C@]2(Cl)[C@@H]3[C@@H](Cl)[C@@H](Cl)C[C@@H]3[C@@]1(Cl)C2(Cl)Cl`, for which the Potency result in test [1], in test [2], in test [3], in [4], in test [5] and in [6] was “inactive” each time. Besides, the Potency result in test [7], in [8], in test [9], in test [10], in test [11] and in test [12] was “inactive” throughout.
On to `COCC(=O)N(c1c(C)cccc1C)[C@H](C)C(=O)OC`, for which the Potency entry in test [1], in test [2], in test [3], in [4], in test [5] and in [6] was “inactive” throughout. For the same molecule, the Potency entry in test [7], in test [8], in test [9], in test [10], in test [11] and in test [12] was “inactive” throughout. Further, the Potency result in test [13] is “inactive”.
Regarding `CCOP(=S)(OCC)SCS(=O)(=O)C(C)(C)C`, the Potency result in test [1], in test [2], in test [3], in [4], in test [5] and in [6] was “inactive” in each case. In addition, the Potency result in test [7], in test [8], in test [10] and in test [13] was “inactive” in each case.
In the case of `O=C(O)C1C2CCC(O2)C1C(=O)O` (stereo not given), the Potency entry in test [1], in [2], in test [3], in test [14], in test [5] and in [9] was “inactive” each time. Also, the Potency entry in [10], in test [11] and in test [13] was “inactive” each time. Also, in test [8], the Potency was 49.2 µM (active) and 44.5 µM (active).
As to `CCCCOP(=O)(CCCC)OCCCC`, the Potency entry in test [1], in test [2], in test [3], in test [4], in test [5] and in test [6] was “inactive” throughout. Moreover, the Potency entry in [7], in test [8] and in test [12] was “inactive” in each case.
Turning to `Cn1[nH]nnc1=S`, the Potency result in test [1], in test [2], in [3], in test [4], in test [6] and in test [7] was “inactive” throughout. Moreover, the Potency result in test [8], in test [9], in test [10] and in test [13] was “inactive” in each case. Moreover, the Potency in test [5] was 22.4 µM (active).
For `CC(C)(COCC1CO1)COCC1CO1` (stereo not given), the Potency entry in test [1], in test [2], in test [3], in [4], in test [5] and in test [6] was “inactive” throughout. The Potency entry in [7], in test [8], in test [9], in test [10], in test [12] and in test [13] was “inactive” in each case.
For the molecule `CC(Cl)CN(C)C` (stereo not given), the Potency entry in test [1], in test [2], in test [3], in test [4], in test [5] and in [6] was “inactive” each time. Also, the Potency result in test [7], in test [8], in test [9] and in test [10] was “inactive” throughout.
In the case of `O=[N+]([O-])c1cc(Cl)ccc1Cl`, the Potency entry in test [1], in [2], in test [3], in test [4], in test [5] and in test [6] was “inactive” each time. The Potency result in [7], in [8], in test [9], in [10] and in [13] was “inactive” in each case.
`C=CCOC(N)=O`: the Potency result in [1], in test [2], in [3], in test [4], in test [5] and in [6] was “inactive” throughout. Also, the Potency result in test [7], in test [8], in [9], in test [10], in [11] and in test [12] was “inactive” throughout. Moreover, the Potency entry in [13] was “inactive”.
Regarding `CC(=O)OC1(c2ccccc2)CCN(CCc2ccccc2)CC1`, the Potency result in [1], in [2], in test [3], in [14], in [5] and in test [9] was “inactive” each time. Also, the Potency result in test [10] and in test [13] was “inactive” each time. For the same molecule, the Potency in test [8] was 8.84 µM (active).
`Oc1ccccc1Br`: the Potency result in test [1], in test [2], in [3], in test [4], in test [5] and in [6] was “inactive” throughout. Also, the Potency result in [7], in test [8], in test [9] and in test [10] was “inactive” each time.
Turning to `CSCCCN=C=S`, the Potency result in test [1], in test [2], in test [3], in [5], in test [10] and in test [11] was “inactive” in each case. The Potency result in [12] and in [13] was “inactive” each time.
As for `Nc1ccc([N+](=O)[O-])cc1Cl`, the Potency result in test [1], in test [2], in test [3], in [7], in test [8] and in [10] was “inactive” throughout. The Potency entry in test [13] is “inactive”.
On to `N#CCCO`, for which the Potency result in test [1], in test [2], in test [3], in test [4], in [5] and in test [6] was “inactive” each time. Besides, the Potency entry in test [7] and in test [10] was “inactive” in each case.
